Measurements reported in PubChem BioAssay.
Activity calls are given as the source filed them.

Tests used:
[1] = binders of probe aFSTL3 on microarray, primary screen, stem cell growth factor project, biochemical, small-molecule microarray, fluorescence 635/667 (AID 1064); details: higher = more signal;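 note: measures binding of the biotinylated anti-FSTL3 antibody to printed compounds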
[2] = binders from COS7 lysate, DM2A8 probe, primary screen, torsin A project, cell lysate, small-molecule microarray, fluorescence 635/667 (AID 1065); details: higher = more signal, COS7 lysate expressing mutant human TOR1A
[3] = binders of probe aFGF2 on microarray, primary screen, stem cell growth factor project, biochemical, small-molecule microarray, fluorescence 635/667 (AID 1067); details: higher = more signal;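 note: measures binding of biotinylated aFGF2 protein to printed compounds on slides; z-score merges feature fluorescence and signal-to-noise across triplicate slides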
[4] = binders of probe aFGF10 on microarray, primary screen, stem cell growth factor project, biochemical, small-molecule microarray, fluorescence 635/667 (AID 1071); details: higher = more signal;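 note: score merges 667 nm spot intensity and signal to noise from triplicate slides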
[5] = molecular target: Neurogenic locus notch homolog protein 2 (Homo sapiens) (UniProt Q04721); assay: Notch2 binders on small-molecule microarrays, primary screen, biochemical, small-molecule microarray, 635 nm fluorescence, stem cell growth factors (AID 1073); details: Notch2 binding, higher = more signal
Chain of Neurogenic locus notch homolog protein 2 (Homo sapiens) (Q04721 whole entry, looked up, canonical isoform): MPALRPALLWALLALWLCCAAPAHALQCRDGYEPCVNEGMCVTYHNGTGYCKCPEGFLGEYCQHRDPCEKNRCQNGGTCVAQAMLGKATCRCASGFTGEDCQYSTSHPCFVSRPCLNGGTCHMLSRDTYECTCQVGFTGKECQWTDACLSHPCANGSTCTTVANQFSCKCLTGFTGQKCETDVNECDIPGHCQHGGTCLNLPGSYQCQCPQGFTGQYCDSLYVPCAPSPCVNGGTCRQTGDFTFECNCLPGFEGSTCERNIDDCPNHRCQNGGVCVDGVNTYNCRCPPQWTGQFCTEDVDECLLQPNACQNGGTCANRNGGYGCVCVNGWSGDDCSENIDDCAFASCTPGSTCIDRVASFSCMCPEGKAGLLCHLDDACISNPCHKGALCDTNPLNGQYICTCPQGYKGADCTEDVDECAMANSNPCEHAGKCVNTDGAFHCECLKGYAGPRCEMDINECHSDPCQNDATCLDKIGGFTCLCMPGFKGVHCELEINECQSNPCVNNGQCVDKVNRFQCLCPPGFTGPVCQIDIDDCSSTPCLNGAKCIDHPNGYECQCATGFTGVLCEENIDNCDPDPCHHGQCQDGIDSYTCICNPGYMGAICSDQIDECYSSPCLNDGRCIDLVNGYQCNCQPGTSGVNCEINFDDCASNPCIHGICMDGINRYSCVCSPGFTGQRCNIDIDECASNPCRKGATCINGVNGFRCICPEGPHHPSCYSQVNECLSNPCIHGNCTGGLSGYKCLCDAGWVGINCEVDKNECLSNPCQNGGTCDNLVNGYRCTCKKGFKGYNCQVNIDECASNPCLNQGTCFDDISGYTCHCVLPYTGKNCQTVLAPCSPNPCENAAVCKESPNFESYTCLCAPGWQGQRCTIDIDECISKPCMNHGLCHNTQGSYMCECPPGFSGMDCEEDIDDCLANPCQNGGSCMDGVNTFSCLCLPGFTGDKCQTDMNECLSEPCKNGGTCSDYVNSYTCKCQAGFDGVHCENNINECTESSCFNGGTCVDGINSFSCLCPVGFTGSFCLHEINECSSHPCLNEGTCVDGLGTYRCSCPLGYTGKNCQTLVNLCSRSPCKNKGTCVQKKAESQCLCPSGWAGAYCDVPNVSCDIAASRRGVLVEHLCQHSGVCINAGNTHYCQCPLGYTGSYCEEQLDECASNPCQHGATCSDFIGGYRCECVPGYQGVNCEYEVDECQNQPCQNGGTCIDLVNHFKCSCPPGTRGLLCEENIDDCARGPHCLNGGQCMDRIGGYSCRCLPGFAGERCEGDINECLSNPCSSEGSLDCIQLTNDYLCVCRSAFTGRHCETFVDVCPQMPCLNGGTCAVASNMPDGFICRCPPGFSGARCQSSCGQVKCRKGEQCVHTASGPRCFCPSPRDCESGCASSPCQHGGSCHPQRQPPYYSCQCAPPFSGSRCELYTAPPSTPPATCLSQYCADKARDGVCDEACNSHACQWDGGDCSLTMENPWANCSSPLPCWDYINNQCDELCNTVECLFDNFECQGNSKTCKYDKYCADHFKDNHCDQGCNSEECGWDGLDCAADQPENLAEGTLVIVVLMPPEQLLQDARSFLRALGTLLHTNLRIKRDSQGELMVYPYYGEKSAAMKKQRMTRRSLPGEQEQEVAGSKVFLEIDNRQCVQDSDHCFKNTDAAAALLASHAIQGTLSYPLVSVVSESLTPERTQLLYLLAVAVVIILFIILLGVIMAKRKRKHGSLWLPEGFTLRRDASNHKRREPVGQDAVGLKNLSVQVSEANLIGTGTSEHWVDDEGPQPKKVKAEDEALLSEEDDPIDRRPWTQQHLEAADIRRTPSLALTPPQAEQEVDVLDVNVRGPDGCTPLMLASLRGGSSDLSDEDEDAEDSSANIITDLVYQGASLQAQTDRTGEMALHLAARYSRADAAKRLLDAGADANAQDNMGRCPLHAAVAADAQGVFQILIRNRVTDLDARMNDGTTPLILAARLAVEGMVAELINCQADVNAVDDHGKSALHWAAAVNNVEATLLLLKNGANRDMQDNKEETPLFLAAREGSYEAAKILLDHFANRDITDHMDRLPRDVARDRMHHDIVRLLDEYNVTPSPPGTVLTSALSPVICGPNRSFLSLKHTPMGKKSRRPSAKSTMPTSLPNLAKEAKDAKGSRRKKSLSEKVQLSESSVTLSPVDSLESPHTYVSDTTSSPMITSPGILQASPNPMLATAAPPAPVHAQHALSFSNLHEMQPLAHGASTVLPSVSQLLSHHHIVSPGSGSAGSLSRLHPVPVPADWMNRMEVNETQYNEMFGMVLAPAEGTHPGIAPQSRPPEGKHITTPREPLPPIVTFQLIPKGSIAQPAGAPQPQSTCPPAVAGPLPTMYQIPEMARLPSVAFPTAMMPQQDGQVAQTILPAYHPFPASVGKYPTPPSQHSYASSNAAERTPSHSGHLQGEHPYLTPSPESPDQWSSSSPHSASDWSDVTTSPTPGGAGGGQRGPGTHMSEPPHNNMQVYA

[6] = molecular target: Pro-neuregulin-1, membrane-bound isoform (Homo sapiens) (UniProt Q02297); assay: NRG1 binders on small-molecule microarrays, primary screen, psychiatric disease protein project, biochemical, small-molecule microarray, fluorescence 635/667 (AID 1075); details: NRG1 binding, 635 nm fluorescence, higher = more signal;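 note: score combines 667 nm spot fluorescence with signal to noise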
Chain of Pro-neuregulin-1, membrane-bound isoform (Homo sapiens) (Q02297 whole entry, looked up, the tested form may be a part, canonical isoform): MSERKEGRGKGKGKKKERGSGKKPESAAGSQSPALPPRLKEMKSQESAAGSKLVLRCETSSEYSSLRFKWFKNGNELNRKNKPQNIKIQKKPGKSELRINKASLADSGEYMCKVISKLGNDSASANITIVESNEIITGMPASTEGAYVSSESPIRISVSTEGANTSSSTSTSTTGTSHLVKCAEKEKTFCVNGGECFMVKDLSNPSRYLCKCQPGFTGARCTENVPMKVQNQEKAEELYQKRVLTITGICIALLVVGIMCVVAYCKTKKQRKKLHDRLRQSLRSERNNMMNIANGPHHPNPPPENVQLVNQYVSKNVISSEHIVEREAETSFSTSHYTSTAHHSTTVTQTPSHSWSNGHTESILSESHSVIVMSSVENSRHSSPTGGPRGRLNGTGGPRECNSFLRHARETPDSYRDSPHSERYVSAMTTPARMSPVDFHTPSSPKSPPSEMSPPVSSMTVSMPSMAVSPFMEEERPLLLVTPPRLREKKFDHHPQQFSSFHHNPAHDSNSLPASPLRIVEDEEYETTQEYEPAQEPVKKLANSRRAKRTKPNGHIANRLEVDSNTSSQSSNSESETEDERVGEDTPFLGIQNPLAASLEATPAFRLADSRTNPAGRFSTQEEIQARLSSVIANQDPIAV

[7] = system: Neuregulin-1 EGF-like domain; assay: binders of neuregulin-1 EGF-like domain, primary screen, biochemical, small-molecule microarray, 635 nm fluorescence (AID 1081); details: small-molecule microarray binding, higher = more signal;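 note: binding of the protein to compounds printed on small-molecule microarray slides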
[8] = FRG1 promoter luciferase signal modulators, primary screen, FRG1 inhibition for FSHD, cell-based, C2C12 myotubes, firefly/Renilla luciferase, luminescence (AID 1084); details: higher = more signal, called active from +8 up or from −8 down
[9] = binders of probe aFST on microarray, primary screen, stem cell growth factor project, biochemical, small-molecule microarray, fluorescence 635/667 (AID 1086); details: higher = more signal;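 note: score merges 667 nm fluorescence with signal-to-noise of each printed compound spot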
[10] = binders of probe aHhip on microarray, primary screen, stem cell growth factor project, biochemical, small-molecule microarray, fluorescence 635/667 (AID 1087); details: higher = more signal;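 note: score merges spot fluorescence at 667nm with spot signal to noise ratio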

SMILES	composite z-score [1]	composite z-score [2]	composite z-score [3]	composite z-score [4]	composite z-score [5]	composite z-score [6]	composite z-score [7]	z-score [8]	composite z-score [9]	composite z-score [10]
COCCOC(=O)N1C(=O)[C@@]2(c3cc(C#CCNC(N)=O)ccc31)[C@H](C(=O)N1CCN(c3ncccn3)CC1)[C@H]1C(=O)O[C@H](c3ccccc3)[C@H](c3ccccc3)N1[C@@H]2c1ccc(OCCO)cc1	0.0392	0.382	0.0465	0.719	0.795	0.821	0.87	0.0006 (inactive)	0.601	0.0939
Cc1ccc(S[C@]2(C(=O)NCCCN(C)C)CC(=O)N(Cc3cc(C(F)(F)F)cc(C(F)(F)F)c3)[C@@H]2c2ccc(CO)cc2I)cc1	0.746	0.0752	-0.0894	-0.21	-1.21	2.07	0.634	0.452 (inactive)	-0.191	-0.0994
O=C1C[C@@](C(=O)NCC(F)(F)F)(c2ccc([N+](=O)[O-])cc2)[C@@H](c2ccc(CO)cc2I)N1C1CCCCC1	-0.0205	0.95	-0.0257	0.19	1.46	0.811	1.24	0.467 (inactive)	0.414	-0.0994
CC(C)c1ccc(NN2C(C(O)c3ccc(B(O)O)cc3)C=CC3C(=O)N(c4ccccc4)C(=O)C32)cc1 (stereo not given)	0.842	0.0275	0.185	1.13	1.63	1.19	1.15	0.87 (inactive)	1.67	0.0722
C=CCOC(=O)[C@H]1[C@@H]2C(=O)O[C@@H](c3ccccc3)[C@@H](c3ccccc3)N2[C@@H](c2ccc(OCCOC(=O)[C@H]3C[C@H]4C(=O)N[C@@H](CCCCNC(C)=O)C(=O)N4[C@H]3c3cccc(OCCO)c3)cc2)[C@]12C(=O)Nc1ccccc12	-0.0212	1	-0.0723	0.732	0.279	0.786	1.11	1.12 (inactive)	-0.047	-0.0994
Cc1ccc(S[C@]2(C(=O)NCCCN(C)C)CC(=O)N(Cc3ccccc3C(F)(F)F)[C@@H]2c2ccc(CO)cc2)cc1	0.678	-0.554	-0.138	-0.572	-1.37	0.907	-1.08	-1.31 (inactive)	0.0539	-0.0994
C=C(C(=O)CC[C@@H](OC(=O)c1cccnc1)c1ccccc1OCCO)C(C)C	-0.44	0.447	-0.119	0.0736	0.151	0.21	0.624	-0.151 (inactive)	0.0397	0.0156
C=CCC(OC(C)=O)[C@@H]1[C@@H](N(Cc2ccc(-c3ccccc3)cc2)C(=O)c2ccc(-c3ccccc3)cc2)c2cc(OCCCO)ccc2N1C(=O)Cc1ccc2ccccc2c1 (stereo not given in full)	-0.519	0.574	-0.117	0.0381	0.186	0.0278	-0.6	0.187 (inactive)	0.2	-0.0631
C[N+](C)(C)CCCCCCNC(=O)[C@@H]1C[C@@H]2C(=O)N[C@@H](Cc3ccccc3)C(=O)N2[C@@H]1c1cccc(OCCO)c1	-0.0274	0.673	-0.0969	0.44	-0.165	1.2	1.34	1.5 (inactive)	0.143	0.236
COCCOC(=O)N1C(=O)[C@@]2(c3cc(C#Cc4ccc(OC)cc4)ccc31)[C@H](c1ccc(OCCO)cc1)N1[C@H](c3ccccc3)[C@H](c3ccccc3)OC(=O)[C@H]1[C@@H]2C(=O)N1CCN(c2ncccn2)CC1	-0.144	0.316	-0.0113	0.397	0.926	-0.318	1.13	0.598 (inactive)	0.736	0.0176
COCCCNC(=O)[C@@H]1c2ccccc2C(=O)N(Cc2ccccc2Cl)[C@H]1c1ccc(CO)cc1	0.189	-0.0402	-0.117	-0.247	0.161	0.379	1.48	-1.76 (inactive)	0.465	-0.0237
CC(=O)NCCCC[C@@H]1NC(=O)[C@@H]2C[C@H](C(=O)NCCCCCNC(=O)CS)[C@H](c3cccc(OCCO)c3)N2C1=O	-0.525	-0.047	-0.211	0.37	0.121	-0.122	0.709	0.618 (inactive)	-0.195	-0.212
CCC(CC)C(O)C1C=CC2C(=O)NC(=O)C2N1Nc1ccc(Cl)cc1Cl (stereo not given)	0.494	0.318	0.133	0.309	1.42	0.971	1.08	-1.71 (inactive)	0.812	0.0749
COCCOC(=O)N1C(=O)[C@@]2(c3cc(C#CCC(C(=O)OC)C(=O)OC)ccc31)[C@H](C(=O)N1CCN(c3ncccn3)CC1)[C@H]1C(=O)O[C@H](c3ccccc3)[C@H](c3ccccc3)N1[C@@H]2c1ccccc1OCCO	-0.486	0.51	0.0247	0.86	1.32	0.841	1.27	0.131 (inactive)	0.495	-0.0346
CN(C)C(=O)[C@@]1(CCS(=O)(=O)c2ccccc2)COC(c2ccc(OCCCO)cc2)=N1	0.578	-0.149	0.127	0.568	0.331	1.8	1.36	-2.05 (inactive)	0.47	-0.141
CCCC[C@@H]1C[C@H]1[C@@H](NC(=O)c1ccccc1)c1ccc(C(=O)OC)cc1	1.37	-0.0965	-0.0273	-0.282	-0.547	-0.273	-0.544	0.191 (inactive)	-0.303	0.35

SMILES	composite z-score [1]	composite z-score [2]	composite z-score [3]	composite z-score [4]	composite z-score [5]	composite z-score [6]	composite z-score [7]	z-score [8]	composite z-score [9]	composite z-score [10]
C=C[C@H](OC)[C@@H](OC(=O)Nc1ccc(OC)cc1)c1ccc(O)c(F)c1	0.348	0.242	-0.175	-0.827	-1.31	1.11	0.804	2.95 (inactive)	-0.922	-0.0994
COC(=O)[C@@]1(Cc2ccc(OC)cc2)[C@H]2c3cc(C(=O)N(C)C)n(Cc4ccccn4)c3C[C@H]2CN1C(=O)c1ccccc1	1.19	2.08	0.0395	-0.175	1.4	2.35	0.89	0.0734 (inactive)	0.852	0.408
O=C(c1ccccc1)N1C(=O)[C@]2(COC(c3ccc(OCCCO)cc3)=N2)Cc2ccccc21	0.303	0.863	0.11	0.879	0.839	1.72	1.34	1.23 (inactive)	0.647	-0.266
O=C1C2C=CC(C(O)c3cccc4ccccc34)N(Nc3ccccc3F)C2C(=O)N1c1ccccc1 (stereo not given)	0.154	-0.371	-0.0209	0.64	1.67	1.27	1.23	0.856 (inactive)	1.23	-0.0672
C=C(CCCC)/C(=C/C[C@H](OC(=O)c1ccncc1)c1ccccc1OCCO)c1cnc2ccccc2c1	-0.345	1.04	-0.0544	0.706	0.965	0.424	1.05	-0.756 (inactive)	0.228	0.126
CCc1cccc(NC(=O)O[C@H]2[C@H](OC(=O)Nc3ccccc3-c3ccccc3)[C@@H](OC(=O)Nc3ccccc3-c3ccccc3)[C@@H](OC)O[C@@H]2CO)c1	-0.283	0.79	0.14	0.806	1.6	1.88	1.27	1.38 (inactive)	1.32	-0.104
CCOC(=O)C[C@H]1[C@H](OC(=O)c2ccc(C(=O)c3ccccc3)cc2)[C@@H](NC(=O)c2ccccc2)c2cc(OCCCO)ccc2N1C(=O)c1ccc2ccccc2n1	-0.416	0.0991	-0.0206	0.234	1.27	0.682	0.417	-0.266 (inactive)	0.314	0.107
COc1ccccc1CN1C(=O)c2ccccc2[C@@]2(Cc3ccccc3N(CC(C)C)C2=O)[C@@H]1c1ccc(CO)cc1	-0.211	-0.44	-0.0543	0.134	-0.304	-0.0503	-0.738	-0.0845 (inactive)	-0.595	-0.0994
O=C1C2C=CC(C(O)c3cc(C(F)(F)F)cc(C(F)(F)F)c3)N(n3cnnc3)C2C(=O)N1Cc1ccccc1 (stereo not given)	-0.153	0.0607	-0.0628	-0.251	0.203	0.339	-0.159	1.1 (inactive)	0.368	0.144
CN1C(=O)C2C=CC(C(O)C3CC=CCC3)N(N(c3ccccc3)c3ccccc3)C2C1=O (stereo not given)	0.677	-0.0811	0.0247	-0.0455	0.172	-0.282	0.33	-0.654 (inactive)	0.408	-0.137
COc1ccc(C#Cc2ccc3c(c2)[C@]2(C(=O)N3)[C@H](c3ccccc3OCCO)N3[C@H](c4ccccc4)[C@H](c4ccccc4)OC(=O)[C@H]3[C@@H]2C(=O)Nc2nc3ccccc3s2)cc1	-0.541	-0.0327	-0.0232	0.615	1.18	0.65	1.17	2.1 (inactive)	0.362	-0.0618
C=CCOC(=O)[C@H]1[C@@H]2C(=O)O[C@@H](c3ccccc3)[C@@H](c3ccccc3)N2[C@@H](c2ccc(OCCOC(=O)[C@H]3C[C@H]4C(=O)N[C@@H](CCCCN(C)C)C(=O)N4[C@H]3c3ccc(O)cc3)cc2)[C@]12C(=O)Nc1ccc(I)cc12	-0.38	1.01	0.0266	0.948	1.33	1.77	1.3	1.49 (inactive)	0.0907	-0.274
[N-]=[N+]=Nc1ccccc1[C@@H]1OC(c2ccc(OCCCO)cc2)=N[C@]1(Cc1ccccc1)C(=O)N1CCOCC1	0.324	0.0788	0.14	0.781	1.55	1.26	1.2	-1.5 (inactive)	0.802	0.0053
COc1cc2c(cc1OC)CN(C(=O)[C@H]1[C@@H]3C(=O)O[C@@H](c4ccccc4)[C@@H](c4ccccc4)N3[C@@H](c3ccc(O)cc3)[C@]13C(=O)Nc1ccccc13)CC2	0.418	0.814	-0.0282	0.681	-0.0554	1.41	1.38	-1.09 (inactive)	-0.0422	0.0129
CC(C)C(=C=CC[C@@H](O)c1ccc(OCCO)cc1)C[C@@H](O)c1ccccn1	-0.149	0.651	0.0297	1.19	0.344	-0.272	0.826	0.463 (inactive)	-0.0267	-0.166
CCCC#C[Si](O[C@H](CC)c1cn(Cc2cccc(Cl)c2)nn1)(C(C)C)C(C)C	-0.468	-0.139	-0.0865	0.85	0.831	-0.0184	1.15	0.414 (inactive)	0.0751	-0.137
